This is an account of results in PubChem BioAssay (EPA / NIEHS).

Assay [1] has as its target Bile acid receptor (Homo sapiens) (UniProt Q96RI1). The experiment in a line: ATG_IR1_CIS: Attagene CIS-FACTORIAL HepG2 Assay for human Nuclear Receptor Subfamily 1 Group H Member 4 (NR1H4), IR1 submotif (AID 2282946). The conditions noted are these: IR1 reporter transcription, actives raise or lower the signal. The procedure, abridged:
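HepG2 cells transiently transfected with multiplexed cis-element reporter units read endogenous transcription factor activity. After 24 h compound exposure, reporter mRNA was quantified by RT-PCR, fluorescent labelling, HpaI digestion and capillary electrophoresis; bidirectional fitting versus DMSO baseline.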

A short description of assay [2]: ATG_GRE_CIS: Attagene CIS-FACTORIAL HepG2 Assay for human Glucocorticoid Response Elements (GRE) (AID 2282947). The conditions noted are these: HepG2 GRE cis-reporter, Attagene multiplex mRNA; actives raise or lower the signal. Put shortly:
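Multiplexed cis-reporter mRNA induction, HepG2, 24 h post-dose. RT-PCR, FAM-labelled, HpaI-digested amplicons by CE. Bidirectional fit vs DMSO.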

A short description of assay [3]: ATG_ISRE_CIS: Attagene CIS-FACTORIAL HepG2 Assay for human Interferon Regulatory Factor 1 (IRF1) binding to an Interferon-Stimulated Response Element (ISRE) (AID 2282948). To be noted: HepG2 ISRE cis-reporter (Attagene), mRNA transcription readout; actives raise or lower the signal. The procedure, abridged:
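Multiplexed mRNA reporter readout in human liver HepG2 cells: cis-element-driven reporters transfected, compound added for 24 h, transcripts amplified, fluorescently labelled and sized by capillary electrophoresis; curve fitting bidirectional against DMSO.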

A short description of assay [4]: ATG_M_32_CIS: Attagene CIS-FACTORIAL HepG2 Assay for M32 Transcription Factor (Internal Marker) (AID 2282949).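 Note: background control marker of the multiplexed CIS panel rather than a real target.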 To be noted: HepG2 Attagene cis-factorial M32 reporter, mRNA; actives raise or lower the signal. Put shortly: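 Transient MRTU transfection of HepG2; 24 h compound treatment; TriZol RNA, oligo(dT) RT, reporter PCR, 6-FAM primer extension, HpaI cut, CE. Gain/loss of signal vs DMSO.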

Assay [5] is described as follows: ATG_M_06_CIS: Attagene CIS-FACTORIAL HepG2 Assay for M06 Transcription Factor (Internal Marker) (AID 2282950). The conditions noted are these: HepG2 Attagene CIS-FACTORIAL M06 internal marker reporter; actives raise or lower the signal. Put shortly:
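Terse: HepG2, transient MRTU transfection (FuGene 6), 24 h dosing; total RNA, oligo(dT) RT, PCR, FAM label, HpaI cut, capillary electrophoresis; bidirectional fit vs DMSO baseline; background-control endpoint.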

Assay [6] has as its target Hypoxia-inducible factor 1-alpha (Homo sapiens) (UniProt Q16665). The experiment in a line: ATG_HIF1a_CIS: Attagene CIS-FACTORIAL HepG2 Assay for human Hypoxia Inducible Factor 1 (HIF1A) (AID 2282951). The conditions noted are these: HepG2 Attagene cis-factorial HIF1a reporter transcription; actives raise or lower the signal. Put shortly: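 Dosed 24 h, transfected HepG2 cells yielded total RNA whose reporter transcripts were RT-PCR-amplified and sized by capillary electrophoresis using fluorescent labelling; DMSO defined baseline, with gain and loss of signal both fitted.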

In assay [7] the target is Hepatocyte nuclear factor 6 (Homo sapiens) (UniProt Q9UBC0). As to the kind of experiment: ATG_HNF6_CIS: Attagene CIS-FACTORIAL HepG2 Assay for human Hepatocyte Nuclear Factor 6 (HNF6) (AID 2282952). To be noted: HepG2 Attagene cis-factorial HNF6 reporter transcription; actives raise or lower the signal. Put shortly:
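Endogenous factor activity read in transiently transfected HepG2 via promoter-regulated reporter transcripts. RNA harvested 24 h post-dosing, reverse-transcribed, PCR-amplified, FAM-labelled, HpaI-digested and resolved by capillary electrophoresis; fitted in both directions against DMSO.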

Assay [8] can be described thus: ATG_MRE_CIS: Attagene CIS-FACTORIAL HepG2 Assay for human Metal Responsive Element (MRE) (AID 2282954). The conditions noted are these: HepG2 MRE cis-reporter transcription, Attagene multiplex; actives raise or lower the signal. Put shortly: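 Multiplexed cis-reporter assay in human HepG2 liver cells, 24 h incubation with test chemical. Reporter transcripts measured by RT-PCR and capillary electrophoresis; values from bidirectional curve fitting versus DMSO.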

A short description of assay [9]: ATG_PBREM_CIS: Attagene CIS-FACTORIAL HepG2 Assay for human Phenobarbital-responsive Enhancer Module (PBREM) (AID 2282955). To be noted: HepG2 PBREM cis-reporter, Attagene multiplexed transcription; actives raise or lower the signal. Put shortly:
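Transfected liver-derived HepG2 cells exposed 24 h; PBREM reporter transcript quantified via RT-PCR and capillary electrophoresis, with activity in either direction referenced to DMSO.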

Assay [10] concerns the target Paired box protein Pax-6 (Homo sapiens) (UniProt P26367). The experiment in a line: ATG_Pax6_CIS: Attagene CIS-FACTORIAL HepG2 Assay for human Paired Box 6 (PAX6) (AID 2282956). To be noted: HepG2 CIS-FACTORIAL PAX6 reporter transcription, RNA readout; actives raise or lower the signal. Put shortly:
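Fluorescent RT-PCR products separated by capillary electrophoresis report PAX6-linked promoter mRNA in HepG2 cells 24 h post-dose. Curves fitted bidirectionally, DMSO as negative control.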

Assay [11] can be described thus: ATG_PXRE_CIS: Attagene CIS-FACTORIAL HepG2 Assay for human Pregnane X Receptor Element (PXRE) (AID 2282957). The conditions noted are these: HepG2 Attagene CIS-FACTORIAL PXRE reporter, mRNA; actives raise or lower the signal. Put shortly: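 Reporter transcripts under endogenous PXR-responsive cis-regulation quantified from total RNA of transfected HepG2 cells 24 h post-dosing, via RT-PCR with fluorescent primer extension and capillary electrophoresis. Gain or loss of signal fitted against DMSO baseline.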

The nature of assay [12]: ATG_PPRE_CIS: Attagene CIS-FACTORIAL HepG2 Assay for human Peroxisome Proliferator-activated Response Element (PPRE) (AID 2282958). To be noted: HepG2 PPRE cis-element reporter, Attagene transcription factor profiling; actives raise or lower the signal. Put shortly:
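Measured endpoint: PPRE-controlled reporter mRNA, detected by RT-PCR and capillary electrophoresis fluorescence, from transiently transfected HepG2 cells 24 h after dosing. Curves fitted in both directions using DMSO baseline.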

The nature of assay [13]: ATG_RORE_CIS: Attagene CIS-FACTORIAL HepG2 Assay for human RAR-related Orphan Receptor Element (RORE) (AID 2282959). The conditions noted are these: HepG2 Attagene cis-factorial RORE reporter, mRNA; actives raise or lower the signal. The procedure, abridged:
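Transiently transfected HepG2 reporter cells were treated 24 h. Reporter transcripts were detected by RT-PCR and capillary electrophoresis, with bidirectional fitting against DMSO.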

Assay [14] is described as follows: ATG_Sox_CIS: Attagene CIS-FACTORIAL HepG2 Assay for human SRY-box transcription factor (SOX) (AID 2282960). To be noted: HepG2 Attagene cis-factorial SOX reporter, mRNA; actives raise or lower the signal. The procedure, abridged:
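Gain- or loss-of-signal endpoint, fitted bidirectionally with DMSO as negative control. Based on reporter mRNA from transfected HepG2 cells harvested 24 h post-treatment and quantified via RT-PCR and capillary electrophoresis.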

The target of assay [15] is Transcription factor Sp1 (Homo sapiens) (UniProt P08047). The experiment in a line: ATG_Sp1_CIS: Attagene CIS-FACTORIAL HepG2 Assay for human Specificity Protein 1 (Sp1) (AID 2282961). To be noted: HepG2 Sp1 cis-reporter transcription, actives raise or lower the signal. Put shortly:
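Endpoint reflects endogenous Sp1 transcriptional activity, not an exogenous fusion protein: HepG2 cells with transfected cis-regulated reporters, 24 h dosing, RT-PCR/capillary electrophoresis mRNA read-out, DMSO-normalised bidirectional fit.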

Assay [16] is described as follows: ATG_SREBP_CIS: Attagene CIS-FACTORIAL HepG2 Assay for human Sterol Regulatory Element Binding (SREBP) (AID 2282962). The conditions noted are these: HepG2 Attagene cis-factorial SREBP reporter, mRNA; actives raise or lower the signal. Put shortly:
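Endogenous factor activity is measured in HepG2 through multiplexed reporter units under cis-element control. Following a 24 h incubation, reporter transcripts are reverse-transcribed, PCR-amplified and sized by capillary electrophoresis; activity is fitted in both directions relative to DMSO.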

Assay [17] in a line: ATG_TA_CIS: Attagene CIS-FACTORIAL HepG2 Assay for human TA Basal Promoter (AID 2282964). To be noted: HepG2 Attagene CIS-factorial TA basal promoter reporter; actives raise or lower the signal. The procedure, abridged: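 Transfected HepG2, 24 h compound exposure; RNA → RT-PCR → FAM primer extension → HpaI cut → CE fluorescence. Gain/loss-of-signal fitted against DMSO negative control. Background-control readout.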

A short description of assay [18]: ATG_TCF_b_cat_CIS: Attagene CIS-FACTORIAL HepG2 Assay for human T-Cell-Factor with beta-catenin (TCF/b-cat) (AID 2282965). The conditions noted are these: HepG2 TCF/beta-catenin cis-reporter transcription, actives raise or lower the signal. The procedure, abridged:
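Endogenous transcription factor activity is captured through cis-promoter reporter constructs transiently introduced into human HepG2 liver cells. Induced reporter mRNA is measured after 24 h and fitted bidirectionally relative to DMSO.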

Assay [19] concerns the target Heat shock factor protein 1 (Homo sapiens) (UniProt Q00613). As to the kind of experiment: ATG_HSE_CIS: Attagene CIS-FACTORIAL HepG2 Assay for human Heat Shock Transcription Factor 1 (HSE) (AID 2282953). To be noted: HepG2 HSE cis-reporter, Attagene RNA transcription; actives raise or lower the signal. Put shortly: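 Read-out: fluorescence of reporter-specific RT-PCR fragments separated by capillary electrophoresis. HepG2 carrying transfected cis-element reporter units; 24 h dosing; activity fitted in both directions relative to DMSO baseline.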

Assay [20] has as its target Signal transducer and activator of transcription 3 (Homo sapiens) (UniProt P40763). As to the kind of experiment: ATG_STAT3_CIS: Attagene CIS-FACTORIAL HepG2 Assay for human Signal Transducer and Activator of Transcription 3 (STAT3) (AID 2282963). To be noted: HepG2, Attagene cis-factorial STAT3 reporter transcription; actives raise or lower the signal. The procedure, abridged: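 Cis-factorial format: endogenous transcription factors in HepG2 drive transfected reporter units. After 24 h treatment, reporter RNA was reverse-transcribed, amplified, FAM-labelled and HpaI-digested before CE analysis; activity scored in both directions against DMSO.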

Active and inactive are the calls of the source. Rule for the calls: active = hit-call score of the fitted dose curve at least 0.9, where 1 is the maximum; inactive = score below 0.9.

Heat shock factor protein 1 (Homo sapiens), sequence (Q00613 whole entry, looked up, the tested form may be a part): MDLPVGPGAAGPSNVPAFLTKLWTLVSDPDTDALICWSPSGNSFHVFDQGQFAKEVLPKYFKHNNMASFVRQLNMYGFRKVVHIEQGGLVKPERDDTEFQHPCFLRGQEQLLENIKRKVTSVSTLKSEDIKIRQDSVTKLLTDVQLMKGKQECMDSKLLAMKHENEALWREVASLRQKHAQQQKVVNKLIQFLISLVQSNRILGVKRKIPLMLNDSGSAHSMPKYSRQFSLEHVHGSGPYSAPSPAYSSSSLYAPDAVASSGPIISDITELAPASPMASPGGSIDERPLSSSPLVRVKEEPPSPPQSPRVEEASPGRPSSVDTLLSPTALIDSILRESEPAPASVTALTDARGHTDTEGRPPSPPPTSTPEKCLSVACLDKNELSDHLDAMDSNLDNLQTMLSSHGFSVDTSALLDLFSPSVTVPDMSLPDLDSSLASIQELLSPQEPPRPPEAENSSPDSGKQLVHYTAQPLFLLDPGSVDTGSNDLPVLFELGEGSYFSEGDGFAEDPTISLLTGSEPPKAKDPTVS
Transcription factor Sp1 (Homo sapiens), sequence (P08047 whole entry, looked up, the tested form may be a part): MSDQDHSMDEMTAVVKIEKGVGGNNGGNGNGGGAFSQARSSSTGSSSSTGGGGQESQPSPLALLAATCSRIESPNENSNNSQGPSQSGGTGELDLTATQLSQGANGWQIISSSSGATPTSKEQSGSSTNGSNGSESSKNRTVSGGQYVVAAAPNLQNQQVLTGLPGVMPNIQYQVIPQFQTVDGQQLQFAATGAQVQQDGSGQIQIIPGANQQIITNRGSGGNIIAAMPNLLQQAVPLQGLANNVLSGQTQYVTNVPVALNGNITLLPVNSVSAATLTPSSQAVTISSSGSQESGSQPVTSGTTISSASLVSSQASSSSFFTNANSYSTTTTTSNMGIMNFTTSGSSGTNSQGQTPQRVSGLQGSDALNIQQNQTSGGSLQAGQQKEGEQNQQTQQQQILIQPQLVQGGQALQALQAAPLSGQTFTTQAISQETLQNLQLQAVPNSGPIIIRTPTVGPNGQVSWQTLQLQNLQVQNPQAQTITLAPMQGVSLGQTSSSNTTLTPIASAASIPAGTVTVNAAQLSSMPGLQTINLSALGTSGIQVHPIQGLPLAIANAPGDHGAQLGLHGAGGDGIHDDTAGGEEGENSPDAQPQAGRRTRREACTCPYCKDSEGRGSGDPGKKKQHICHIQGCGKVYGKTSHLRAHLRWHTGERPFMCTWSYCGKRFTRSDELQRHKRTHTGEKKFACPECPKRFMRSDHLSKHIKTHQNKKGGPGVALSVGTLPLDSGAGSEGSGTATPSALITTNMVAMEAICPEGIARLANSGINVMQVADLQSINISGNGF
Hepatocyte nuclear factor 6 (Homo sapiens), sequence (Q9UBC0 whole entry, looked up): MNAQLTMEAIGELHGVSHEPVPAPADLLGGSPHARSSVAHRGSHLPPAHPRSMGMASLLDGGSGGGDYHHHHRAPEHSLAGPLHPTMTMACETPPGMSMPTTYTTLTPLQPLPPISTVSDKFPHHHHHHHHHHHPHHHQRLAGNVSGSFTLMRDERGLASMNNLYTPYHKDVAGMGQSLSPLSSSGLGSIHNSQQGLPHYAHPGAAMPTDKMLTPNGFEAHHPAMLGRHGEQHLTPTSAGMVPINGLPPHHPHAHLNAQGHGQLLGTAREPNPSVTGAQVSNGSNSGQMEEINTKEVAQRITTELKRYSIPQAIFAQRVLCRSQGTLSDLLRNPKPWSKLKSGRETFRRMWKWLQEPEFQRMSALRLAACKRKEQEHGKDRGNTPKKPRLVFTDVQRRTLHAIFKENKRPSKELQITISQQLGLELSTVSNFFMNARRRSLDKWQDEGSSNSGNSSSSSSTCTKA
Hypoxia-inducible factor 1-alpha (Homo sapiens), sequence (Q16665 whole entry, looked up): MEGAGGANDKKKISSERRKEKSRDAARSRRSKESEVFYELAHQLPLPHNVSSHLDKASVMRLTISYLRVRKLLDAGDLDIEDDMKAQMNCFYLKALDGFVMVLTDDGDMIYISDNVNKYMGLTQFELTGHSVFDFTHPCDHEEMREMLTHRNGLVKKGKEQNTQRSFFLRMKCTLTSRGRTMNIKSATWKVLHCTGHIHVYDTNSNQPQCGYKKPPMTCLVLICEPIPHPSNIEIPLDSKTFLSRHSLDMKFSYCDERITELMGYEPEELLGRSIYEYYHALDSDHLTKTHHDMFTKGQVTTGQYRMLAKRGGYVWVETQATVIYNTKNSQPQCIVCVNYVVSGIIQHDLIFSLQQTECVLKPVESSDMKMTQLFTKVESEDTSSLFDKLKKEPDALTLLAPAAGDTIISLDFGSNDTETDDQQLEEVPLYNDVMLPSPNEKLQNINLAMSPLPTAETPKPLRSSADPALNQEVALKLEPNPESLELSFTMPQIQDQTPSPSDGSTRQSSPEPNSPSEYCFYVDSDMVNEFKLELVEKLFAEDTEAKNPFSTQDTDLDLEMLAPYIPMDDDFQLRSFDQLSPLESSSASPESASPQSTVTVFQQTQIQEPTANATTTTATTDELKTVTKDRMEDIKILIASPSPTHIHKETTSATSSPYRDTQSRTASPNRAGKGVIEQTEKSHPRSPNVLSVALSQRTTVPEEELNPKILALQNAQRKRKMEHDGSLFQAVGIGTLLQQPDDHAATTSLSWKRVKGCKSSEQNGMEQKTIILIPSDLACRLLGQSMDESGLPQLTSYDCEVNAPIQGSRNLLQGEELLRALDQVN
Bile acid receptor (Homo sapiens), sequence (Q96RI1 whole entry, looked up): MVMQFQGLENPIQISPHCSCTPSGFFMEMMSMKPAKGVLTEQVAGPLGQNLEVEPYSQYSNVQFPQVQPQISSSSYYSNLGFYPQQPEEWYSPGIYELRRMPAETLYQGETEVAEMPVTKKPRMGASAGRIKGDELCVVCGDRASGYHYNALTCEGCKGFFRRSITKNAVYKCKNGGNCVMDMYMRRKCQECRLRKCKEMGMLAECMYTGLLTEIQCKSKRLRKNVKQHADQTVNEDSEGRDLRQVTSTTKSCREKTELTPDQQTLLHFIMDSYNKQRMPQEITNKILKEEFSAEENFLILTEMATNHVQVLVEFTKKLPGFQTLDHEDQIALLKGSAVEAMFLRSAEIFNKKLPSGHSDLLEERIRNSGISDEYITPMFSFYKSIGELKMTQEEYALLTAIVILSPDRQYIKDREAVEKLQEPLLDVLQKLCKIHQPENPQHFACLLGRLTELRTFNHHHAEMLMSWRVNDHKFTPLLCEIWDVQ
Paired box protein Pax-6 (Homo sapiens), sequence (P26367 whole entry, looked up): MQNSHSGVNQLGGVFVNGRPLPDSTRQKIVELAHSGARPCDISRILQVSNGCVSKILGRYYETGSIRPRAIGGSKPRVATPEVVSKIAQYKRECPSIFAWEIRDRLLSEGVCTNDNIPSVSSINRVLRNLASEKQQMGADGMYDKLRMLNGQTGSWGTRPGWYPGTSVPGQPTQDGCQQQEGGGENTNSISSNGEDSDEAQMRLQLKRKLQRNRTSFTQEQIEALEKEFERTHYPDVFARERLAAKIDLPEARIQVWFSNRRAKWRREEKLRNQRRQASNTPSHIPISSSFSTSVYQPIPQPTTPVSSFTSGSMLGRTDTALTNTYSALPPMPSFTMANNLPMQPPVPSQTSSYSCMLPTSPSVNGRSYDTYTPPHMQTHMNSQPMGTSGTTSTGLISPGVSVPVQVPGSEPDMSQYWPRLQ
Signal transducer and activator of transcription 3 (Homo sapiens), sequence (P40763 whole entry, looked up): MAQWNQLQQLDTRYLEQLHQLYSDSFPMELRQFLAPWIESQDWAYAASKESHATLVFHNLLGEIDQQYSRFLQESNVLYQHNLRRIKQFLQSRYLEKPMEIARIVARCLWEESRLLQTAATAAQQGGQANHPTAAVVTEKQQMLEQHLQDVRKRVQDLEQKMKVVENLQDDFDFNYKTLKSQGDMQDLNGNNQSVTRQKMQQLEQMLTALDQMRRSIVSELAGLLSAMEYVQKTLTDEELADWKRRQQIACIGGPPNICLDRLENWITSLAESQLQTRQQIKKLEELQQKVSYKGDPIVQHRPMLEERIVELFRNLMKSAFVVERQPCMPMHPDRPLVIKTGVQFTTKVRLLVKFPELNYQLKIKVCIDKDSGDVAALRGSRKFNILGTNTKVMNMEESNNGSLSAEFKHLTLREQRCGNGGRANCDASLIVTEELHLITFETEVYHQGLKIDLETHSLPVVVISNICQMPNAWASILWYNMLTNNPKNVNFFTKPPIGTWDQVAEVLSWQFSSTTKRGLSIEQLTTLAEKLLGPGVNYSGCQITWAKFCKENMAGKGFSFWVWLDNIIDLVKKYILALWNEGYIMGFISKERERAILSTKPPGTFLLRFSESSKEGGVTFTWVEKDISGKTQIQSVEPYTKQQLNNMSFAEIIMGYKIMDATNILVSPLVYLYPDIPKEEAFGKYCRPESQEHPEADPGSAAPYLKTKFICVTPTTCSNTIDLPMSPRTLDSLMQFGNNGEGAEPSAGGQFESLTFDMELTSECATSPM

Regarding `OCCOCCO`, the outcome in [1], in assay [2], in [3], in assay [4], in assay [5] and in assay [6] was inactive. In addition, the call in assay [7], in [8], in assay [9], in [10], in assay [11] and in assay [12] was inactive. The result in [13], in [14], in assay [15], in [16], in assay [17] and in [18] was inactive.
In general, AC50 refers to the concentration at which the activity in the assay is half-maximal. Turning to `Cn1cc(-c2ccccc2)c(=O)c(-c2cccc(C(F)(F)F)c2)c1`, the compound was classed as inactive in assay [2], in assay [4], in assay [5], in assay [6], in [7] and in assay [19]. For the same compound, the compound was called inactive in assay [8], in [9], in [10], in assay [12], in assay [13] and in [14]. Besides, the compound was called inactive in [15], in assay [16] and in assay [17]. Further, the values for the AC50 in assay [3], in [11] and in assay [18] were 61.1 µM (active), 4.31 µM (active) and 100 µM (active), respectively.
Consider `O=[N+]([O-])C(Br)(CO)CO`, for which the call in assay [1], in [4], in assay [5], in [7], in assay [8] and in assay [9] was inactive. Also, the result in [12], in [16] and in [17] was inactive. For the same compound, the AC50 in assay [3] is 164 µM (active); in [6], 25 µM (active); in assay [19], 158 µM (active); in assay [11], 158 µM (active); in [13] it was 100 µM (active); in assay [14] it was 170 µM (active). Also, the AC50 in assay [15] is 145 µM (active); in [18] it was 100 µM (active).
For `Nc1ccc(Oc2ccc(N)cc2)cc1`, the outcome in assay [2], in assay [3], in [4], in [5], in assay [6] and in assay [7] was inactive. Also, the outcome in assay [19], in assay [8], in assay [9], in assay [11], in [12] and in assay [13] was inactive. The compound was classed as inactive in [14], in [15], in [16], in [20], in assay [17] and in assay [18].
